USP30 inh: human USP30 deubiquitinase inhibition | Q70CQ3 | purified USP30, Ub-rhodamine cleavage fluorescence | inhibition, % at 25 µM | actives 5.3% (n = 47,000) | AID 1645860
USP17 inh: blocks human USP17 ubiquitin-rhodamine cleavage; A8MUK1; purified USP17, Ub-rhodamine cleavage fluorescence, 3 h; inhibition, % at 50 µM; actives 6.5% (n = 47,000)
USP28 block: blocks human USP28 ubiquitin-rhodamine cleavage; purified USP28, Ub-rhodamine cleavage fluorescence, 30 min; inhibition, % at 25 µM; actives 3% (n = 47,000)
OTUD3 inh: human OTUD3 deubiquitinase inhibition. actives 0.7% (n = 47,000). Q5T2D3. AID 1645858. inhibition, % at 25 µM. purified OTUD3, Ub-rhodamine fluorescence, 2 h
Target sequence (Q5T2D3 whole entry, looked up): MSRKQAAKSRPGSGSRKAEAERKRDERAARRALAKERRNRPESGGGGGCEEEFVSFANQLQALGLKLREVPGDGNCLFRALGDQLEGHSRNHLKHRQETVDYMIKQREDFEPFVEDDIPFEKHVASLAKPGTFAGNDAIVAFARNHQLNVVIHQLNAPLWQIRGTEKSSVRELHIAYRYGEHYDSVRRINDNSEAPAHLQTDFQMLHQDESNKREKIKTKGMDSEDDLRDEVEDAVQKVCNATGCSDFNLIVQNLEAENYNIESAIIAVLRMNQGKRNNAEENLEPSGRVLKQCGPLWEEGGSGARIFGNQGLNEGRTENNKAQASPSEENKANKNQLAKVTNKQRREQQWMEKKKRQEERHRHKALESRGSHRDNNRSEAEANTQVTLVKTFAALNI
Numbers without * were called inactive; i = inactive; nt = no result given. Most compounds without a hit are left out; they make up all but 11% or so of the library. No stated cut-off is given here; in the data, active means inhibition above about 30%; inactive means the rest.

SMILES	USP30 inh	USP17 inh	USP28 block	OTUD3 inh
COc1ccc(S(=O)(=O)N2CCCCCC2c2sccc2C)cc1 (centres undefined)	30.0*	19.1	-18.5	20.7
COc1ccc(Cn2c(=O)sc3ccccc3c2=O)cc1	24.9	10.2	44.4*	12.1
Cn1c(NC(=O)c2ccccc2Cl)cc(=O)n(C)c1=O	2.0	-1.4	-5.7	-6.7
CCOC(=O)c1ccccc1NC(=O)CSc1ccc2nnc(CCNS(=O)(=O)c3ccc(C)cc3)n2n1	30.9*	-1.8	8.9	17.9
O=C(NCc1csc2ccccc12)c1ccc(Cl)cc1	45.4*	22.9	11.2	-3.4
COc1cc(OC)c2c(=O)cc(-c3ccccc3)oc2c1	-2.7	-3.4	1.0	-6.5
NC(=O)c1cccc2[nH]c([C@H]3CCN(Cc4ccccc4F)C3)nc12	-30.4	-36.7	-12.5	-19.1
Cc1cccc(OCC(O)CN2CCC(Cc3ccccc3)CC2)c1 (centres undefined)	12.9	-8.0	1.8	11.2
NS(=O)(=O)c1cc(C(=O)OCC(=O)c2ccc3c(c2)OCCO3)ccc1Cl	-11.5	-28.3	69.9*	-6.3
CCc1nccn1Cc1nc(-c2ccc(Cl)cc2)no1	-14.6	-2.7	42.8*	-1.3
COc1ccc2nc(NC(=O)C(CC(C)C)NS(=O)(=O)c3ccc4c(c3)CCN4C(C)=O)sc2c1 (centres undefined)	5.1	73.7*	10.3	1.7
Cc1ccc(Nc2nc(C(=O)N3CCN(c4ccccn4)CC3)cc3occc23)cc1Cl	-69.7	15.4	8.7	-6.6
O=C(NCc1ccc(F)cc1)C1CCN(C(=O)c2cc(-c3cccnc3)n[nH]2)CC1	-0.3	-5.5	-6.5	1.5
O=C(NCc1ccc(Cl)cc1)c1ccc(N2CCCS2(=O)=O)cc1	17.2	64.2*	44.7*	8.1
O=C(Cn1c(=O)n(CCC(=O)N2CCc3ccccc3C2)c(=O)c2ccccc21)NCc1ccccc1Cl	52.7*	76.7*	49.1*	26.1
CC(=O)O[C@@H]1/C=C(/C)[C@H](OC(=O)c2ccc(O)cc2)C/C=C(/C)CCCC1(C)C	15.3	31.2*	6.1	-1.2
O=C(Nc1ccc(F)cc1)N1C[C@H]2C[C@H](C(=O)N3CCCC3)[C@@H](C1)O2	4.6	-0.1	13.4	5.7
CCn1ccc(C(=O)N2CCC3(CC2)Nc2cccnc2NC3=NCc2ccccc2)n1	-350.7	-77.3	-118.6	-74.8
Nc1ccc(NC(=O)c2cc3c(s2)CCC3)cc1[N+](=O)[O-]	20.6	57.6*	30.7*	4.5
CCc1nccn1Cc1noc(-c2ccc(C)c(C)c2)n1	-3.1	-0.1	38.6*	-3.3
O=C(c1cc2occc2c(Nc2ccc(F)cc2)n1)N1CCN(c2ccccn2)CC1	26.8	33.7*	13.1	6.2
O=C(Cn1cnc2c(cnn2-c2cccc(Cl)c2)c1=O)N1CCCC1	-46.3	-23.0	-23.3	-9.4
CCn1cnc2c1c(=O)n(CC(=O)NCc1ccc3c(c1)OCO3)c(=O)n2Cc1ccccc1	-70.8	36.8*	7.8	13.6
CNC(=O)[C@@H]1CN2CCN(C(=O)c3cccc(C#N)c3)C[C@@H]2[C@H]1c1ccccc1	0.4	0.3	-5.2	-8.9
CC(C)CCN1[C@H]2CCN(C(=O)c3ccncn3)CC[C@@H]2Oc2ccccc2S1(=O)=O	-5.7	-9.6	-7.0	-4.7
SMILES	USP30 inh	USP17 inh	USP28 block	OTUD3 inh
Cc1ccc(CS(=O)Cc2ccc(C(=O)NCc3ccc4c(c3)OCO4)o2)cc1 (centres undefined)	-3.8	-13.2	-0.5	0.9
CN(C)CC(=O)N1CCC(c2nc3ccc(-c4ccccc4)cn3n2)CC1	17.2	2.3	15.8	12.3
Cc1cc(C)cc(NC(=O)CNc2cc(C)nc3nc(-c4cccnc4)nn23)c1	-8.4	-6.9	-11.3	-1.9
Cc1cc2cc(CNC(=O)Cc3cccc4ccccc34)ccc2[nH]1	-40.6	39.5*	-8.1	-6.7
O=C(NCc1ccc2c(c1)OCO2)c1cc2ccccc2s1	29.5	22.7	41.5*	21.9
COc1cc(=O)c(C(=O)Nc2ccccc2)nn1-c1cccc(F)c1	8.9	-3.9	-7.2	-2.1
CC1CCN(C(=O)c2cn(-c3cc(N4CCC(C)CC4)ncn3)cn2)CC1	28.1	3.3	70.8*	14.1
COc1ccccc1-c1nc(SCc2ccccn2)n[nH]1	-7.3	-9.5	3.1	-0.3
Cc1cc(C(=O)Nc2cnc(N3CCOCC3)nc2)no1	-13.9	-7.7	1.6	-5.3
Cc1cccc(C(=O)OCC(=O)c2ccc3c(c2)OCCO3)c1O	1.3	4.6	18.6	12.2
COc1cccc(NC(=O)C(C)OC(=O)c2ccc(NS(=O)(=O)c3ccc(F)c(F)c3)cc2)c1 (centres undefined)	-37.9	-51.8	-5.7	-3.8
O=S(=O)(C1CC1)N1CCOC2(CCCN(c3ccccn3)C2)C1 (centres undefined)	-78.3	-20.5	-11.6	-14.8
CCCCN1CCS(=O)(=O)c2c(Cl)c(F)nc(Oc3ccc(OC)cc3)c21	3.7	25.3	9.7	8.4
O=C(CSc1nnc2ccc(-c3ccccc3)nn12)Nc1ccc(F)cc1	34.2*	43.1*	-3.6	9.9
Cc1cc(C(=O)NCC(C)N2CCOCC2)n2nccc2n1 (centres undefined)	6.0	8.9	0.1	11.1
Cc1ccc(C(=O)Nc2cc3c4c(c2)C(C)C(=O)N4CCC3)cc1 (centres undefined)	-93.1	-32.1	24.9	-23.0
Cc1nc(-c2cc(F)ccc2C(=O)O)cc(C2CCN(C(=O)C(C)(C)C)C2)n1 (centres undefined)	26.8	17.9	13.7	20.7
CC(=O)NC(Cc1cccc(F)c1)C(=O)NC1CCN(C(=O)C2CC2)CC1 (centres undefined)	-0.2	0.0	-5.1	-4.0
O=c1ccc(-c2noc(/C=C/c3ccc4c(c3)OCO4)n2)c[nH]1	5.8	47.1*	9.2	15.6
CN1CCN(C(=O)c2cc(-c3csc(-c4cnccn4)n3)n3ccccc23)CC1	i	-120.0	-169.6	-204.1
O=C(c1nc(-c2cccc3[nH]ccc23)no1)N1CCCC1	48.5*	40.6*	6.2	5.8
Cc1ccc2c(c1)[nH]c1c(=O)n(Cc3cccnc3)cnc12	24.0	31.1*	19.8	10.1
CC(C)Cn1nc(C(=O)N(CCc2cccs2)Cc2cccs2)c2ccccc2c1=O	27.6	32.5*	15.4	6.7
COc1ccc(-c2cc(=NCC(=O)NCC(=O)O)c3cc(C)ccc3o2)cc1	nt	5.0	nt	0.3
Cc1ccc(OCc2nc3ccccc3n2C(C)c2ccccc2)cc1 (centres undefined)	34.1*	16.6	26.8	17.9
COCCCN1CCS(=O)(=O)c2c(Cl)c(F)nc(Oc3ccccc3)c21	-1.6	40.6*	6.5	-7.4
CCCc1c(C(=O)NC2CCCCC2)cnn1-c1ccc(Cl)cc1	21.2	35.6*	7.2	4.6
CCN1CC[C@@]2(C(=O)N3CCCC3)CCN(C(=O)NCC(C)C)CC[C@@H]12	16.3	-22.0	4.9	6.9
